These results are taken from PubChem BioAssay (Tox21).

Records with an inconclusive call do not appear. A call without a number means that no potency is given here. The source made the active and inactive calls. Calls follow the shape of the dose curve; as a rule, active = well fitted cell-killing curve with a large enough effect in the repeat runs; inconclusive = weak or mixed curves, or effect the other way; inactive = flat fitted curve, though single readings scatter.

The nature of the assay: qHTS assay to identify small molecule antagonists of the estrogen receptor alpha (ER-alpha) signaling pathway using the BG1 cell line in the presence of 0.1 nM 17-beta-estradiol - cell viability counter screen (AID 1259241). Also: nearly all actives have a fitted effect of over 40% in size. The settings on record: VM7Luc4E2 (BG1) viability, CellTiter-Fluor protease, 22 h, 0.1 nM estradiol agonist added; series mostly up to 92.4 µM. The source says: National Center for Advancing Translational Sciences [NCATS]
NIH Chemical Genomics Center [NCGC]
U.S. Environmental Protection Agency [EPA]
National Institutes of Environmental Health Sciences [NIEHS]
National Toxicology Program [NTP]
U.S. Food and Drug Administration [FDA]
Estrogen receptor (ER), a member of the nuclear hormone receptor plays an important role in development, metabolic homeostasis and reproduction. Two subtypes of ER, ER-alpha and ER-beta, have similar expression patterns with some uniqueness in both types. Endocrine disrupting chemicals (EDCs) and their interactions with steroid hormone receptors like ER causes disruption of normal endocrine function. Therefore, it is important to understand the effect of environmental chemicals in ER signaling pathway. For identifying ER antagonists, VM7Luc4E2 cell line was used to screen against Tox21 compound libraries.
VM7Luc4E2 cell line (provided by Denison MS, University of California) endogenously express full-length ER-alpha and is stably transfected with a plasmid containing four estrogen responsive elements (ERE) upstream of a luciferase reporter gene. The current screening for identification of ER-alpha inhibitors against Tox21 compound libraries used lower concentration (0.1 nM) of 17beta-Estradiol as a stimulator. The cytotoxicity of the Tox21 compound libraries against VM7Luc4E2 cell line was tested by measuring live-cell protease activity using CellTiter-Fluor assay in the same wells.
Tox21 Assay Protocol Summary:
VM7Luc4E2 cells were cultured in phenol red free assay medium containing 10% charcoal stripped FBS for 5 days prior to the assay. The cells were dispensed at 4,000 cells/well in 4 uL of assay medium into white wall/solid-bottom 1536-well plates (Corning Life Sciences, Corning, NY) using a Multidrop Combi (ThermoFisher Scientific, Waltham, MA) dispenser. After the assay plates were incubated at 37C and 5% CO2 for 24 hr, 23 nL of compounds dissolved in DMSO, positive controls or DMSO only was transferred to the assay plates by a Pintool station (Kalypsys, San Diego, CA). The transfer of compounds was followed by the addition of 1 uL of 0.1 nM (final concentration) agonist (17beta-Estradiol)/assay medium using a Flying Reagent Dispenser (FRD, Aurora Discovery, San Diego, CA). The plates were incubated at 37C and 5% CO2 for 22 hr. For cytotoxicity assay, 1 uL of CellTiter-Fluor reagent (Promega Corporation, Madison, WI) was added to each well using the FRD and after 30 min incubation at 37C and 5% CO2, The fluorescence intensity was measured using ViewLux plate reader (PerkinElmer, Shelton, CT).
(In general: qHTS replaces the single test concentration by a dilution series.)
As for `O=C1c2ccccc2C(=O)N1SC(Cl)(Cl)Cl`, the Potency result was “inactive”. Under `O=C(O)C(O)C(O)C(=O)O` (stereo not given) stands “inactive”; under `CCCCCCCCP(=O)(O)O`, “inactive”; under `CC(C)C1(C)N=C(c2ncccc2C(=O)O)NC1=O` (stereo not given), “inactive”. Consider `COC(=O)C1(O)c2ccccc2-c2ccccc21`, for which the Potency entry is “inactive”.

As for `CC(=O)OC(c1ccccc1)C(Cl)(Cl)Cl` (stereo not given), the Potency entry is “inactive”.

Regarding `CCCCC(CC)CO[N+](=O)[O-]` (stereo not given), the Potency result is “inactive”.

For the compound `CCc1ccccc1N`, the Potency entry is “inactive”. As for `NCCc1cc(O)c(O)cc1O`, the Potency result was “inactive”. Under `CCOP(=S)(OCC)Oc1ccc(S(C)=O)cc1` (stereo not given) stands “inactive”.

Turning to `C=CCOC(=O)C(C)(C)OC(=O)c1cc(-n2c(=O)cc(C(F)(F)F)n(C)c2=O)ccc1Cl`, the Potency result was “inactive”.

With `CN(C1CCCCC1)C1CCCCC1`, the Potency entry was “inactive”. Consider `CCOP(=O)(SC(C)CC)N1CCSC1=O` (stereo not given), for which the Potency result is “inactive”. For `CC(C)OC(=O)Cc1ccccc1` the value was “inactive”; for `O=C(Cc1ccccc1)OCCc1ccccc1`, “inactive”; for `C[C@H](N)[C@H](O)c1ccc(O)c(O)c1`, “inactive”. On to `C=CCSSCC=C`, for which the Potency result is “inactive”. For `CCCC[P+](CC)(CCCC)CCCC` (tested in a mixture with another compound) the value was “inactive”. With `C=CC(=O)OCC`, the Potency entry is “inactive”.

Turning to `CCc1cnc(C2=NC(C)(C(C)C)C(=O)N2)c(C(=O)O)c1` (stereo not given), the Potency result is “inactive”. For `O=C(O)c1cc(Cl)ccc1Cl` the value was “inactive”. Under `CON(C)C(=O)Nc1ccc(Cl)cc1` stands “inactive”; under `NNCCO`, “inactive”. Under `C1CS1` stands “inactive”. For `C[N+]1(CCF)[C@@H]2CC[C@H]1CC(OC(=O)C(O)(c1ccccc1)c1ccccc1)C2` (stereo not given in full), the Potency entry was “inactive”. Under `CCC1CCC(=O)O1` (stereo not given) stands “inactive”. For `C[C@]12CC[C@H]3[C@@H](CCC4=CC(=O)CC[C@@H]43)[C@@H]1CC[C@@H]2OC(=O)CCc1ccccc1` the value was “inactive”. For the compound `O=C1CC[C@@]2(O)[C@H]3Cc4ccc(O)c5c4[C@@]2(CCN3CC2CC2)[C@H]1O5`, the Potency entry is “inactive”. Consider `NP(N)(=O)NC(=O)c1ccc(F)cc1`, for which the Potency result is “inactive”. For `CCC1(CC)C(=O)NC(=O)NC1=O`, the Potency result was “inactive”. For `O=C(O)C(F)(F)C(F)(F)C(F)(F)C(F)(F)C(F)(F)F` the value was “inactive”; for `O=C(O)c1cc(I)cc(I)c1I`, “inactive”. Under `CCCCOC(=O)CCC(=O)OCCCC` stands “inactive”. As for `C=CCc1ccccc1O`, the Potency result is “inactive”. Under `CCCN(CCC)C(=O)Cc1c(-c2ccc(Cl)cc2)nc2ccc(Cl)cn12` stands “inactive”. With `O=C(Cl)OCCOCCOC(=O)Cl`, the Potency result is “inactive”. On to `CC(Cc1ccccc1)NCc1ccccc1Cl` (stereo not given), for which the Potency result is “inactive”. Under `CCC(=O)O[C@@H]1C=C2CCC3C(CCC4(C)C3CC[C@@H]4OC(=O)CC)C2CC1` (stereo not given in full) stands “inactive”. In the case of `Nc1cccc2ccccc12`, the Potency result was “inactive”. For `O=S(=O)(Cl)Cl` the value was “inactive”.
